Source: PubChem BioAssay AID1053173 (Broad Institute, 2014)
Screen size: about 1,500 compounds; about 390 (26%) were called active. No rule for the calls is given here. Only a sample is shown. Potency and affinity values are given separately.

These compounds were tested against Histone-lysine N-methyltransferase NSD2 (Homo sapiens) (UniProt O96028) (assay: blockers of NSD2 H4 peptide methylation – biochemical, AlphaScreen, cherry-picked samples, dose response (AID 1053173;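 also: 0% = neutral control wells and -100% = positive control wells on each plate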)). Details: 120 min; series mostly up to 10 µM; activity change, negative = inhibition: at the top concentration.
Histone-lysine N-methyltransferase NSD2 (Homo sapiens), sequence (O96028 whole entry, looked up): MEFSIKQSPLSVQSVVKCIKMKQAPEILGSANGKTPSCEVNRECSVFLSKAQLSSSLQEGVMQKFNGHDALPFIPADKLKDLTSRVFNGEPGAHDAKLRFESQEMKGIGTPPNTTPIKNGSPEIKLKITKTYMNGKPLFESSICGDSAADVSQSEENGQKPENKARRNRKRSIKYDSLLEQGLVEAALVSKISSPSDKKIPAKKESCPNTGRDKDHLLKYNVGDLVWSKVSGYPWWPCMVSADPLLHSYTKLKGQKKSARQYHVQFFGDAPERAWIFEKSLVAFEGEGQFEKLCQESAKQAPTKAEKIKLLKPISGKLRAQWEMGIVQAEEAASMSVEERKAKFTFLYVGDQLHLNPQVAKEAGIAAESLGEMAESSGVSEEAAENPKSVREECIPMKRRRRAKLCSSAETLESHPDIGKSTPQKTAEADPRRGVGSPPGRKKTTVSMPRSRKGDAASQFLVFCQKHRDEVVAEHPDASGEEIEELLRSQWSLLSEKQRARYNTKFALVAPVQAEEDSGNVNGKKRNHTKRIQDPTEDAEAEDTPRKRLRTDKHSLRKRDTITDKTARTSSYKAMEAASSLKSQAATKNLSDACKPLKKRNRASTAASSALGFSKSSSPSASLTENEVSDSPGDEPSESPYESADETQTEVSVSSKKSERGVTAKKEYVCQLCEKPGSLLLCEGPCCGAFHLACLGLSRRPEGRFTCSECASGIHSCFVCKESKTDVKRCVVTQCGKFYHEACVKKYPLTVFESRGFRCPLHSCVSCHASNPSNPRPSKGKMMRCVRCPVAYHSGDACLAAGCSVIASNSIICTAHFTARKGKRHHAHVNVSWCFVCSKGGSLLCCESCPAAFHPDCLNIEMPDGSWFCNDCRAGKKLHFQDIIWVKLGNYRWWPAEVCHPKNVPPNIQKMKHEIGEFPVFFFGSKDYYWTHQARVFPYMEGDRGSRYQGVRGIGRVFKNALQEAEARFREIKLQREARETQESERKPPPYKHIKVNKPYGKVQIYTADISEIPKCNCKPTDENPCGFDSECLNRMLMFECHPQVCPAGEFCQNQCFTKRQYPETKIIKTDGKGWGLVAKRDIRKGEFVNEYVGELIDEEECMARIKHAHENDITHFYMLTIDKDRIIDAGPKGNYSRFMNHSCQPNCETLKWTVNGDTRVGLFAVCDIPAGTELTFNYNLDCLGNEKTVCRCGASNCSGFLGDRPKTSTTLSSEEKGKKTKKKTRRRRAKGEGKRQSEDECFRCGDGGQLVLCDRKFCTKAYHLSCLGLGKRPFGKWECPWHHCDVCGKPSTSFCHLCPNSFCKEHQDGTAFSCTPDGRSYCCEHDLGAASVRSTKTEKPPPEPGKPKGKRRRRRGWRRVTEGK

Structure (SMILES) | activity change, negative = inhibition
COc1ccccc1NC(=O)C(C)OC(=O)CCNS(=O)(=O)c1cccc(C(F)(F)F)c1 (stereo not given) | 1.15% (inactive)
O=C(NCc1ccco1)c1nc(-c2ccccc2)n(-c2ccccc2)n1 | -2.2% (inactive)
CCOc1cc(N2CCOCC2)c(OCC)cc1NC(C)C(=O)N1CCN(CC)CC1 (stereo not given) | -1.64% (inactive)
Cc1nc(COC(=O)c2cc(O)c3ccccc3c2O)cs1 | -1.16% (inactive)
CCCC(=O)c1ccc(O)cc1O | 0.614% (inactive)
COCCN1CC(=O)N2C(c3cccc(C)c3)c3[nH]c4ccccc4c3C[C@H]2C1=O (stereo not given in full) | -2.11% (inactive)
COc1ccc(C2CC(=O)c3c(C)nc(N4CCN(c5ccccc5)CC4)nc3C2)cc1 (stereo not given) | 0.827% (inactive)
CCOCCCNC(=O)Cn1cc2c(n1)-c1c(oc(C(=O)N3CCCC3)c1C)CC2 | 0.254% (inactive)
O=C(NC1CCCC1)c1cc(-c2ccc(Cl)cc2Cl)on1 | -3.59% (inactive)
CC1CN(C(=O)COC(=O)/C=C/c2ccccc2)CC(C)O1 (stereo not given) | -1.51% (inactive)
Cc1cccc(OCCn2c(=S)[nH]c3ccccc32)c1 | -3.36% (inactive)
Cc1cccc(Nc2nc(NCc3ccco3)nc(N)c2[N+](=O)[O-])c1 | -4.37% (inactive)
CC1=CCC2C(=O)N(c3cccc(C(=O)N(C)C4CCCCC4)c3)C(=O)C2C1 (stereo not given) | 0.384% (inactive)
CCN(CC)CCOc1ccc(C=NNc2nc3c([nH]2)c(=O)n(C)c(=O)n3C)cc1 | -11.9% (inactive)
COc1ccc(CNC(=O)c2nnn(-c3cccc(C(F)(F)F)c3)c2N)cc1 | 4.73% (inactive)
CC(=O)Nc1ccc(C(=O)OCC(=O)/C(C#N)=C(\C)N)cc1 | -2.9% (inactive)
CC1CCCCC1NC(=O)COC(=O)c1ccc2c(=O)n3c(nc2c1)CCC3 (stereo not given) | -1.1% (inactive)
O=C(Nc1nccs1)c1ccc2nccnc2c1 | -5.53% (inactive)
Cc1ccc(NC(=O)CCN2CCN(C/C=C/c3ccccc3)CC2)cc1C | -7.29% (inactive)
CCCCOc1ccc(-c2ncc(N)cn2)cc1 | 7.56% (inactive)
O=C(O)CC1S/C(=N/N=C/c2ccc(-c3ccc(Cl)cc3[N+](=O)[O-])o2)NC1=O (stereo not given) | -8.04% (inactive)
COc1ccccc1OCC(=O)Nc1ccccc1C(=O)N1CCCC1 | -4.11% (inactive)
COc1ccccc1NC(=O)c1ccc(-n2cccn2)nc1 | -1.08% (inactive)
CC12CC3(C)CC(C)(C1)CC(C(=O)NC1=NCCS1)(C2)C3 | 2.75% (inactive)
Cc1oc(-c2cccs2)nc1CN1CCN(C2CCCC2)C(CCO)C1 (stereo not given) | -3.19% (inactive)
COC(=O)c1nn(C)c(=O)[nH]c1=O | 1.85% (inactive)
CC(=O)c1c(C)[nH]c(C(=O)CSc2nnc(-c3ccco3)n2Cc2ccccc2)c1C | 3.53% (inactive)
CC1=NN(c2ccc(S(=O)(=O)O)cc2Cl)C(=O)C1 | 4.11% (inactive)
CCCCN(C)C(=O)C1CCN(Cc2cccc(OCc3ccccc3)c2)CC1 | -1.82% (inactive)
O=C(NCc1ccc(F)cc1)C1CCCN1S(=O)(=O)c1ccccc1C(F)(F)F (stereo not given) | 4.09% (inactive)
